“And” between values parts separate entries of the source, which are not always exact repeats. Equal entries are not always repeated. Inconclusive results are not listed. Some compounds were tested as several samples or in several runs, with calls that do not always agree. The source made the active and inactive calls. Rule for the calls, unless noted: active = hit-call score of the fitted dose curve at least 0.9, where 1 is the maximum; inactive = score below 0.9.

Assay [1] concerns the target human RAR-related Orphan Receptor gamma (RORg), RORC (gene 6097) (UniProt P51449). In words: ATG_RORg_TRANS: Attagene TRANS-FACTORIAL HepG2 Assay for human RAR-related Orphan Receptor gamma (RORg) (AID 2283011; active = hit-call score of the fitted dose curve at least 0.9, where 1 is the maximum). In outline: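 Chimeric RORg-Gal4 transactivation in transfected HepG2; 24 h exposure; RT-PCR/capillary electrophoresis readout of reporter mRNA, DMSO baseline.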

The target of assay [2] is Retinoic acid receptor RXR-alpha (Homo sapiens) (UniProt P19793). As to the kind of experiment: ATG_RXRa_TRANS: Attagene TRANS-FACTORIAL HepG2 Assay for human Retinoid X Receptor alpha (RXRa) (AID 2283012; active = hit-call score of the fitted dose curve at least 0.9, where 1 is the maximum). The essentials: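 Cells (HepG2) carried transiently transfected GAL4-responsive reporter units. Following a 24 h chemical incubation, reporter mRNA induction was read via RT-PCR fragment analysis; DMSO served as negative control and baseline.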

Read-out in assay [3]: E-selectin (Homo sapiens) (UniProt P16581)
In words: BSK_3C_Eselectin: BioMAP Diversity Plus: 3C Assay for Eselectin Biomarker Activity (AID 2283015).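 For outcome: cell surface E-selectin protein quantified by ELISA 24 h after dosing.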 To be noted: primary human endothelial cells (HUVEC); actives raise or lower the signal. The essentials:
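Endpoint derived by bidirectional fitting against DMSO vehicle; signal is ELISA-detected E-selectin from primary HUVEC at 24 h post-dosing, with parallel SRB staining (0.1% SRB, 560 nm) flagging cytotoxicity.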

Read-out in assay [4]: Interleukin-1 alpha (IL1a), IL1A (gene 3552)
As to the kind of experiment: BSK_BE3C_IL1a: BioMAP Diversity Plus: BE3C Assay for Interleukin-1 alpha (IL1a) Biomarker Activity (AID 2283016). The following applies: primary human bronchial epithelial cells; actives raise or lower the signal. The essentials: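 Cultures of primary human bronchial epithelial cells receive test chemical. After 24 h, IL-1a is quantified by ELISA, while parallel wells are fixed in TCA and SRB-stained for total protein. Changes in either direction are fitted relative to DMSO.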

Read-out in assay [5]: Monocyte Chemoattractant Protein-1 (MCP1), CCL2 (gene 6347)
As to the kind of experiment: BSK_3C_MCP1: BioMAP Diversity Plus: 3C Assay for Monocyte Chemoattractant Protein-1 (MCP1) Biomarker Activity (AID 2283017). To be noted: primary human endothelial cells (HUVEC); actives raise or lower the signal. In outline:
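Using human vascular primary endothelium, researchers measured MCP-1 by ELISA 24 h after treatment, with DMSO serving as negative control for bidirectional fitting.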

Read-out in assay [6]: Human Leukocyte Antigen - DR isotype (HLADR), HLA-DRA (gene 3122)
In words: BSK_3C_HLADR: BioMAP Diversity Plus: 3C Assay for Human Leukocyte Antigen - DR isotype (HLADR) Biomarker Activity (AID 2283019).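 For outcome: ELISA of cell-surface HLA-DR on HUVEC 24 h after dosing.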 The following applies: primary human endothelial cells (HUVEC); actives raise or lower the signal. The essentials:
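Compound added to primary HUVEC cultures, 24 h incubation, then HLA-DR determined by ELISA; endpoint derived by bidirectional fitting relative to DMSO negative control.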

Read-out in assay [7]: Monokine induced gamma interferon (MIG), CXCL9 (gene 4283)
In words: BSK_3C_MIG: BioMAP Diversity Plus: 3C Assay for Monokine induced gamma interferon (MIG) Biomarker Activity (AID 2283021).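 For AC50: MIG protein level measured by immunoassay in the treated endothelial cultures.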 The following applies: primary human endothelial cells (HUVEC); actives raise or lower the signal. In outline:
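After 24 h of treatment, human umbilical vein endothelial cultures (3C system) had their MIG biomarker level determined by ELISA, with DMSO serving as negative control.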

Read-out in assay [8]: Interleukin-8 (IL8), CXCL8 (gene 3576)
As to the kind of experiment: BSK_3C_IL8: BioMAP Diversity Plus: 3C Assay for Interleukin-8 (IL8) Biomarker Activity (AID 2283020). To be noted: primary human endothelial cells (HUVEC); actives raise or lower the signal. The essentials: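 Human vascular endothelial cells (umbilical vein) in the 3C system; IL-8 level detected by ELISA at 24 h post-dose, with DMSO as baseline.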

Read-out in assay [9]: Monocyte Chemoattractant Protein-1 (MCP1), CCL2 (gene 6347)
In words: BSK_4H_MCP1: BioMAP Diversity Plus: 4H Assay for Monocyte Chemoattractant Protein-1 (MCP1) Biomarker Activity (AID 2283018). The following applies: primary human endothelial cells (HUVEC); actives raise or lower the signal. In outline: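 Readout: MCP-1 ELISA on compound-treated HUVEC, sampled 24 h post-dosing. Baseline and negative control DMSO; bidirectional fit. Overt toxicity checked alongside by sulforhodamine B protein staining at time of biomarker measurement.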

Assay [10] addresses human Retinoid X Receptor beta (RXRb), RXRB (gene 6257) (UniProt P28702). In words: ATG_RXRb_TRANS: Attagene TRANS-FACTORIAL HepG2 Assay for human Retinoid X Receptor beta (RXRb) (AID 2283013; active = hit-call score of the fitted dose curve at least 0.9, where 1 is the maximum). In outline: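 Multiplexed TRANS reporter assay in HepG2; 24 h dosing; reporter mRNA by RT-PCR/CE fluorescence; gain-of-signal relative to DMSO.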

Chain of E-selectin (Homo sapiens) (P16581 whole entry, looked up): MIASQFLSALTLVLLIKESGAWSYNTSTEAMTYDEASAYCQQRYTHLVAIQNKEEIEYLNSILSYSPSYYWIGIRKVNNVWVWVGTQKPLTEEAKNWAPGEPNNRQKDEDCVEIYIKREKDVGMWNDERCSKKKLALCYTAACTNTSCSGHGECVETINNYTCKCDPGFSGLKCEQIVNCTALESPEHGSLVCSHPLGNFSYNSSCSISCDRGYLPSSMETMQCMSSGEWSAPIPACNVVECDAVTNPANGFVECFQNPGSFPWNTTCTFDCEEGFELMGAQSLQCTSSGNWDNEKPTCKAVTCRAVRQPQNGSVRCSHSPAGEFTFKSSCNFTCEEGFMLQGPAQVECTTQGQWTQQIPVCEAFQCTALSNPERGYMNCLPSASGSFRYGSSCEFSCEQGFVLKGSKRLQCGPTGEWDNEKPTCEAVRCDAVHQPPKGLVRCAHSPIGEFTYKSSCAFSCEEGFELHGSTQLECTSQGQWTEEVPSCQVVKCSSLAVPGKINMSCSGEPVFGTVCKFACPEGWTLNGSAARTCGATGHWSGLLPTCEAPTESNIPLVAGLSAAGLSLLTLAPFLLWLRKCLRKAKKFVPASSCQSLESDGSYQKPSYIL
Chain of human RAR-related Orphan Receptor gamma (RORg), RORC (gene 6097) (P51449 whole entry, looked up, the tested form may be a part): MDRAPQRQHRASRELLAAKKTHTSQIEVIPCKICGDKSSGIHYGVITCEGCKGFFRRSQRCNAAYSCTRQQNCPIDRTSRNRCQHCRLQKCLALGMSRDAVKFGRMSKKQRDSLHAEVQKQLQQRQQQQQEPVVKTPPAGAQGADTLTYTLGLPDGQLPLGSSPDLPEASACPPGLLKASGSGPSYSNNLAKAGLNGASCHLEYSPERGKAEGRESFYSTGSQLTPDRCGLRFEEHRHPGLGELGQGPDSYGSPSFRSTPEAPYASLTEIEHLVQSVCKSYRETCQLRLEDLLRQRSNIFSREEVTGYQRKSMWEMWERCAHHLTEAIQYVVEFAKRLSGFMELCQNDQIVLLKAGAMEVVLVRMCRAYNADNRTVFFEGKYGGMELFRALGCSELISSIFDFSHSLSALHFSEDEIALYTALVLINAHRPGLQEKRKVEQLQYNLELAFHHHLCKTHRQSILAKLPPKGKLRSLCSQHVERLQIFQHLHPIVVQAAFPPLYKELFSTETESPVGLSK
Chain of Retinoic acid receptor RXR-alpha (Homo sapiens) (P19793 whole entry, looked up, the tested form may be a part): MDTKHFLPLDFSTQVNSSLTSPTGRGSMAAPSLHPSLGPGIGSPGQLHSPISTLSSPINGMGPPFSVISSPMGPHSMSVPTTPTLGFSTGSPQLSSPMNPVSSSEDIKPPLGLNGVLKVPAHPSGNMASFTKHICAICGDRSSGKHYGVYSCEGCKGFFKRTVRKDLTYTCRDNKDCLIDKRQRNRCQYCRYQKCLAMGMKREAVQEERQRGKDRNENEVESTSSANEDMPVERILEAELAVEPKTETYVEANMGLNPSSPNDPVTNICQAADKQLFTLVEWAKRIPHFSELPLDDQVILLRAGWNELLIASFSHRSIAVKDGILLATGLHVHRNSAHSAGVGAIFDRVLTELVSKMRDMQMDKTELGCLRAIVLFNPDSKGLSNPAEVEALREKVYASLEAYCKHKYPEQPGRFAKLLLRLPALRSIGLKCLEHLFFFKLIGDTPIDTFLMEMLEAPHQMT
Chain of human Retinoid X Receptor beta (RXRb), RXRB (gene 6257) (P28702 whole entry, looked up): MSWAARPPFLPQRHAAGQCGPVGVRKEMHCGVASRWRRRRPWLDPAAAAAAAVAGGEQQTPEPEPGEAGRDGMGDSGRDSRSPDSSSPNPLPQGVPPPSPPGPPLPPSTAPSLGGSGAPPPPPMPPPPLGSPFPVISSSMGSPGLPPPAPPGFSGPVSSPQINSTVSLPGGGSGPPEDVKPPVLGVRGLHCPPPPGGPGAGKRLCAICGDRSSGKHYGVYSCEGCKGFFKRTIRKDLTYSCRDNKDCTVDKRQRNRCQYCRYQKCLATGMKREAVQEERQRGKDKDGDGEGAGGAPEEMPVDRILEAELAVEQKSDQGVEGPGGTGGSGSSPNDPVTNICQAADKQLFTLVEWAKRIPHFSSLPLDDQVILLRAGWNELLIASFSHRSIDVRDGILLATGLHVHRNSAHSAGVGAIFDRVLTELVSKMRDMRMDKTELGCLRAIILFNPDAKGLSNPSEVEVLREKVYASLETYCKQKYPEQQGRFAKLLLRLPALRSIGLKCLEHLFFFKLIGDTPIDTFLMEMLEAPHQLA

As for `CCS(=O)(=O)c1cccnc1S(=O)(=O)NC(=O)Nc1nc(OC)cc(OC)n1`, the outcome in [1], in assay [2], in assay [3], in [4], in assay [5] and in assay [6] was inactive. In addition, the outcome in assay [7] was inactive.
By AC50 is commonly meant the midpoint of the concentration-response curve, whichever way the signal moves. Regarding `COc1nn(CSP(=S)(OC)OC)c(=O)s1`, the compound was classed as inactive in [1], in assay [2], in assay [3], in assay [4], in assay [5] and in assay [7]. For the same compound, the concentration at half-maximal activity (AC50) in [6] is 36.5 µM (active).
In the case of `ClC1C(Cl)C(Cl)C(Cl)C(Cl)C1Cl` (stereo not given), the call in assay [2], in assay [3], in [4], in [5], in assay [6] and in assay [7] was inactive. Further, the AC50 is 20 µM (active) and 25.7 µM (active) and 5.22 µM (active) in [3]; 28.2 µM (active) and 25.3 µM (active) in assay [6].
As to `Clc1ccccc1-c1nnc(-c2ccccc2Cl)nn1`, the result in assay [2], in [3], in assay [4], in assay [5], in assay [6] and in assay [7] was inactive.
As to `C#CCN1C(=O)COc2cc(F)c(N3C(=O)C4=C(CCCC4)C3=O)cc21`, the outcome in assay [2], in [3], in [4], in assay [5], in assay [6] and in [8] was inactive. In addition, in [7], the outcome was inactive.
Regarding `COc1cc(OC)nc(NC(=O)NS(=O)(=O)c2cc(NC=O)ccc2C(=O)N(C)C)n1`, the result in assay [2], in assay [3], in [4], in [5], in assay [6] and in assay [7] was inactive.
Regarding `Cc1cc(C)nc(NC(=O)NS(=O)(=O)c2ccccc2C(=O)OC2COC2)n1`, the outcome in [3], in assay [4], in [5], in assay [9], in assay [6] and in assay [7] was inactive.
In the case of `O=S1OCC2C(CO1)C1(Cl)C(Cl)=C(Cl)C2(Cl)C1(Cl)Cl` (stereo not given), in assay [2], the outcome was inactive. The concentration at half-maximal activity (AC50) is 34.5 µM (active) in assay [3]; 33.4 µM (active) in assay [4]; 30.3 µM (active) in assay [5]; 26 µM (active) in assay [9]; 30 µM (active) in assay [6]; 36 µM (active) in assay [7].
For `O=C(NC(=O)c1c(F)cccc1F)Nc1ccc(OC(F)(F)C(F)OC(F)(F)F)c(Cl)c1` (stereo not given), the compound was classed as inactive in [2], in assay [4], in assay [5] and in assay [7]. Also, the concentration at half-maximal activity (AC50) in assay [3] was 12.7 µM (active); in assay [6], 14 µM (active).
Regarding `COP(=O)(OC)OC=C(Cl)Cl`, the result in [4], in [5] and in assay [7] was inactive. Further, in assay [6], the half-maximal activity concentration (AC50) was 20 µM (active).
Regarding `CCOc1nc(NC)nc(NC(=O)NS(=O)(=O)c2ccccc2C(=O)OC)n1`, the compound was called inactive in [2], in [3], in [4], in assay [5], in assay [9] and in assay [6]. Moreover, in [7], the result was inactive.
On to `CC1(c2ccc(Oc3ccccc3)cc2)OC(=O)N(Nc2ccccc2)C1=O` (stereo not given), for which the result in assay [2] and in assay [4] was inactive. The concentration at half-maximal activity (AC50) in assay [3] was 30.9 µM (active); in [5] it was 33.3 µM (active); in [6], 24 µM (active); in assay [8], 24 µM (active); in [7], 32.3 µM (active).
Take `COC(=O)c1ccccc1S(=O)(=O)NC(=O)Nc1nc(C)nc(OC)n1`: the result in [2], in assay [3], in assay [4], in [5], in assay [9] and in [6] was inactive. The result in [8] and in assay [7] was inactive.
On to `COC(=O)c1ccccc1CS(=O)(=O)NC(=O)Nc1nc(OC)cc(OC)n1`, for which the outcome in [2], in assay [3], in assay [4], in assay [5], in assay [6] and in assay [7] was inactive.
For the compound `CCCN(CCC)c1c([N+](=O)[O-])cc(C(F)(F)F)cc1[N+](=O)[O-]`, the result in assay [10], in assay [3], in assay [4], in assay [5], in assay [6] and in [8] was inactive. The outcome in assay [7] was inactive. In addition, the half-maximal activity concentration (AC50) in assay [9] is 24.7 µM (active).
As to `CC(C)(C)C(O)/C(=C\c1ccc(Cl)cc1Cl)n1cncn1` (stereo not given), the compound was called inactive in [2] and in [7]. The half-maximal activity concentration (AC50) is 24 µM (active) in assay [3]; 32.9 µM (active) in assay [4]; 30.9 µM (active) in assay [5]; 22.6 µM (active) in assay [9]; 31.6 µM (active) in [6].
Turning to `CCOCN(C(=O)CCl)c1c(C)cccc1CC`, the half-maximal activity concentration (AC50) in assay [3] was 15.7 µM (active); in assay [6], 20 µM (active). In addition, the outcome in assay [4], in assay [5] and in assay [7] was inactive.
With `CCC(C)Nc1c([N+](=O)[O-])cc(C(C)(C)C)cc1[N+](=O)[O-]` (stereo not given), the concentration at half-maximal activity (AC50) in assay [3] is 25.8 µM (active); in [5] it was 31.3 µM (active); in [6] it was 20 µM (active). The outcome in assay [4] and in assay [7] was inactive.
As for `C[C@H]1[C@H](c2ccc(Cl)cc2)SC(=O)N1C(=O)NC1CCCCC1`, the result in [3], in assay [4] and in assay [7] was inactive. Also, the AC50 is 20 µM (active) in [5], 8.84 µM (active) in assay [9] and 21.8 µM (active) in assay [6].
`CC(C)N(C(=O)COc1nnc(C(F)(F)F)s1)c1ccc(F)cc1`: the outcome in assay [2], in assay [3], in assay [4], in assay [5], in [6] and in assay [7] was inactive.
As to `COP(=S)(OC)Oc1ccc([N+](=O)[O-])cc1`, the concentration at half-maximal activity (AC50) in assay [3] is 8.4 µM (active); in assay [5], 33.8 µM (active); in [6] it was 17.4 µM (active). Also, the result in assay [4] and in assay [7] was inactive.
Consider `O=C1c2ccccc2C(=O)N1SC(Cl)(Cl)Cl`, for which the compound was called inactive in assay [2], in [3], in assay [5], in [6] and in assay [7]. In addition, the half-maximal activity concentration (AC50) in [4] is 32 µM (active).
As for `O=[N+]([O-])/N=C1\NCCN1Cc1ccc(Cl)nc1`, the call in [2], in [3], in [4], in assay [5], in [6] and in assay [7] was inactive.
Consider `COC(=O)c1ccccc1S(=O)(=O)NC(=O)N(C)c1nc(C)nc(OC)n1`, for which the compound was classed as inactive in [2], in assay [3], in assay [4], in assay [5], in assay [6] and in [8]. Moreover, the result in assay [7] was inactive.
With `CC[C@H](C)[C@H]1O[C@]2(C=C[C@@H]1C)C[C@@H]1C[C@@H](C/C=C(\C)[C@@H](O[C@H]3C[C@H](OC)[C@@H](O[C@H]4C[C@H](OC)[C@@H](O)[C@H](C)O4)[C@H](C)O3)[C@@H](C)/C=C/C=C3\CO[C@@H]4[C@H](O)C(C)=C[C@@H](C(=O)O1)[C@]34O)O2` (tested in a mixture with another compound), the call in assay [2] was inactive. Moreover, the AC50 was 9.55 µM (active) in [3]; 9.4 µM (active) in assay [4]; 6.9 µM (active) in assay [5]; 5.8 µM (active) in [6]; 6.07 µM (active) in [8]; 12.1 µM (active) in assay [7].
With `O=C(O)COc1ccc(Cl)cc1Cl`, the outcome in [3], in [4], in assay [5], in assay [6] and in assay [7] was inactive.
As to `CNC(=O)/C=C(\C)OP(=O)(OC)OC`, the compound was classed as inactive in assay [2], in assay [3], in assay [4], in [5], in assay [9] and in assay [6]. Further, the outcome in assay [8] and in [7] was inactive.
As to `COP(=S)(OC)Oc1ccc(SC)c(C)c1`, the result in [2], in assay [3], in assay [5], in assay [6] and in assay [7] was inactive. Moreover, in [4], the AC50 was 5.15 µM (active).
Turning to `CNC(=O)Oc1cccc(N=CN(C)C)c1`, the outcome in assay [2], in assay [4], in assay [5] and in [7] was inactive. Besides, the AC50 in assay [3] was 20 µM (active); in assay [6], 18.2 µM (active).

These data come from PubChem BioAssay (EPA / NIEHS).
